Laboratory results reported in PubChem BioAssay (NCATS).
Records with an inconclusive call do not appear. A call without a number means that no potency is given here. Activity calls are given as the source filed them. Calls come from the whole dose curve; as a rule, active = well fitted inhibition curve with a large enough effect; inconclusive = small, poorly fitted or top-dose-only effect; inactive = flat fitted curve, though single readings scatter.

Legend:
[1] = biological target: Glutathione peroxidase 1 (Homo sapiens) (UniProt P07203); assay: Primary qHTS Assay for Inhibitors of Recombinant Selenoprotein Glutathione Peroxidase 1 (GPX1) (AID 1845191)
Glutathione peroxidase 1 (Homo sapiens), sequence (P07203 whole entry, looked up): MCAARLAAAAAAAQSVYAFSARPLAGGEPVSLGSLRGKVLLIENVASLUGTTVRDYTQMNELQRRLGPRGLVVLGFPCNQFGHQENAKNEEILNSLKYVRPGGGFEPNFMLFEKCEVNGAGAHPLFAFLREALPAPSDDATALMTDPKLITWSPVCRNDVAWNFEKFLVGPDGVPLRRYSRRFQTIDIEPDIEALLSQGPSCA
How it was run: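 NADPH consumption tracked by fluorescence at 340/450 nm between t=0 and t=15 min, room temperature. Final mix: 10 nM GPX1, 100 nM glutathione reductase, 1 mM GSH, 0.5 mM NADPH, 0.5 mM cumene hydroperoxide, 0.01% BSA; 30 min compound–enzyme preincubation.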

[2] = biological target: Phospholipid hydroperoxide glutathione peroxidase GPX4 (Homo sapiens) (UniProt P36969); assay: Primary qHTS Assay for Inhibitors of Recombinant Selenoprotein Glutathione Peroxidase 4 (GPX4) (AID 1845192); note: potency is the fitted concentration of half-maximal effect
Phospholipid hydroperoxide glutathione peroxidase GPX4 (Homo sapiens), sequence (P36969 whole entry, looked up): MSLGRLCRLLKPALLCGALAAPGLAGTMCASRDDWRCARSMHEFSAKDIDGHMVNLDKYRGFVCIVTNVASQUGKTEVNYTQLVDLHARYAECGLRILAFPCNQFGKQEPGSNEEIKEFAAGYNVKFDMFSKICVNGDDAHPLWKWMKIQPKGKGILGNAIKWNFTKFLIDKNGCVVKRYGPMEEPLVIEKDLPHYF
How it was run: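 NADPH consumption followed by fluorescence at 340/450 nm, t=0 and after 15 min at room temperature. Reaction started with cumene hydroperoxide (0.5 mM final) after 30 min compound–GPX4 preincubation; final 200 nM GPX4, 100 nM GR, 1 mM GSH, 0.5 mM NADPH.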
Note: nearly all actives have a fitted effect of over 65% in size.

Row | SMILES | Potency [1] | Potency [2]
1 | COC1CC(=O)C23C(=O)NC(CC(C)C)C2C(C)=C(C)C(OO)C3/C=C(\C)CCC(O)C1O (stereo not drawn) | inactive | inactive
2 | C[C@]12CCC(=O)C=C1C=C[C@@H]1[C@@H]2CC[C@@]2(C)[C@H]1CC[C@@]2(O)CCC(=O)O | – | inactive
3 | CCC(=O)O[C@@](Cc1ccccc1)(c1ccccc1)[C@@H](C)CN(C)C | inactive | inactive
4 | O=C1C2CC=CCC2C(=O)N1SC(Cl)(Cl)Cl (stereo not drawn) | – | 14.1 µM (active)
5 | C=C(CO)C(=O)O[C@H]1C/C(C)=C/CC/C(CO)=C/[C@H]2OC(=O)C(=C)[C@H]12 | – | inactive
6 | OC1CCCCC1N1CCC(c2ccccc2)CC1 (stereo not drawn) | inactive | inactive
7 | CCCCCCC(=O)O[C@H]1CC[C@H]2[C@@H]3CC[C@H]4CC(=O)C=C(C)[C@]4(C)[C@H]3CC[C@]12C | inactive | 6.31 µM (active)
8 | COc1ccc2[nH]cc(CCN)c2c1 | inactive | inactive
9 | O=C1CC[C@@]2(O)C3Cc4ccc(O)c5c4C2(CCN3CC2CC2)[C@H]1O5 (stereo partly drawn) | – | inactive
10 | CC[C@H](C)[C@H]1O[C@]2(C=C[C@@H]1C)C[C@@H]1C[C@@H](C/C=C(\C)[C@@H](O[C@H]3C[C@H](OC)[C@@H](O[C@H]4C[C@H](OC)[C@@H](O)[C@H](C)O4)[C@H](C)O3)[C@@H](C)/C=C/C=C3\CO[C@@H]4[C@H](O)C(C)=C[C@@H](C(=O)O1)[C@]34O)O2 | – | 5.01 µM (active)
11 | O=C(C[C@@H]1NCCC[C@H]1O)Cn1cnc2cc(Br)c(Cl)cc2c1=O | – | 17.8 µM (active)
12 | C[C@@H]([C@H](O)c1ccccc1)N(C)C | inactive | inactive
13 | OC1(c2ccc(Cl)cc2)c2ccccc2C2=NCCN21 (stereo not drawn) | – | inactive
14 | NNC(N)=O | inactive | inactive
15 | CC(C)CCON=O | inactive | inactive
16 | C[C@]12CC[C@@H](O)C[C@H]1CC[C@@H]1[C@@H]2CC[C@]2(C)C(=O)CC[C@@H]12 | inactive | inactive
17 | CCOC(=O)c1ncn2c1[C@@H]1CCCN1C(=O)c1cc(OC)ccc1-2 | – | inactive
18 | CCCCCCCCCCCCCC(=O)O[C@@H]1[C@@H](C)[C@@]2(O)[C@@H](C=C(CO)C[C@@]3(O)C(=O)C(C)=C[C@@H]23)C2C(C)(C)[C@@]21OC(C)=O (stereo partly drawn) | inactive | inactive
19 | CC(=O)NBr | – | inactive

Row | SMILES | Potency [1] | Potency [2]
20 | CCOc1ccc2c3c1O[C@H]1[C@@H](O)C=C[C@H]4[C@@H](C2)N(C)CC[C@@]341 | inactive | inactive
21 | CCCCNCC(O)c1ccc(O)cc1 (stereo not drawn) | inactive | inactive
22 | N#CCCN | inactive | inactive
23 | O=C(NCNC(=O)NC1C(=O)NC(=O)N1CO)NC1C(=O)NC(=O)N1CO (stereo not drawn) | – | inactive
24 | FC(F)OC(F)(F)C(F)Cl (stereo not drawn) | – | inactive
25 | CCNC1(c2cccs2)CCCCC1=O (stereo not drawn) | inactive | inactive
26 | Cc1cccc(NC(=O)N[C@@H]2N=C(c3ccccc3)c3ccccc3N(C)C2=O)c1 | inactive | inactive
27 | COc1ccc2c(c1O)-c1cccc3c1[C@@H](C2)N(C)CC3 | inactive | inactive
28 | O=[N+]([O-])C(Br)(CO)CO | – | inactive
29 | C=CCN1CCC23c4c5ccc(O)c4O[C@H]2C(=O)CC[C@@]3(O)C1C5 (stereo partly drawn) | – | inactive
30 | NCC(O)c1cccc(O)c1 (stereo not drawn) | – | inactive
31 | C=CC[C@]1(O)CC[C@H]2[C@@H]3CCC4=CCCC[C@@H]4[C@H]3CC[C@@]21C | inactive | inactive
32 | Cc1ccccc1-n1c(CF)nc2ccc(N)cc2c1=O | – | 17.8 µM (active)
33 | C[C@@H]1O[C@@H](O[C@H]2C[C@@H](O)[C@]3(CO)[C@@H]4C(CC[C@]3(O)C2)[C@@]2(O)CC[C@H]([C@@H]3COC(=O)C3)[C@@]2(C)C[C@H]4O)[C@H](O)[C@H](O)[C@H]1O (stereo partly drawn) | inactive | inactive
34 | CC(N)[C@H](O)c1ccc(O)c(O)c1 (stereo partly drawn) | – | inactive
35 | C[C@]12CC[C@H]3[C@@H](CCC4=C(O)C(=O)CC[C@@H]43)[C@@H]1CC[C@@H]2OC(=O)CCC1CCCC1 | inactive | 14.1 µM (active)
36 | CCNCC(O)c1cccc(O)c1 (stereo not drawn) | inactive | inactive
37 | CC(C)(O)[C@H]1O[C@H]2CC[C@@]3(C)[C@@](O)(CC[C@H]4Cc5c([nH]c6ccccc56)[C@@]43C)C2=CC1=O | inactive | inactive
